The source of these data is PubChem BioAssay (Tox21).

Inconclusive results are not listed. A call without a number means that no potency is given here. Activity calls are given as the source filed them. Unless noted, the call rests on the fitted dose curve.
Potency means the concentration at half of the fitted maximal effect.

Tested on in the first assay: not listed separately
The assay is described as follows: p53 small molecule agonists, cell-based qHTS assay (AID 1963582; active means well fitted activation curve with a large enough effect in the signal ratio in the repeat runs, not every such curve was filed as active; the % refers to the signal ratio). The following applies: HCT-116 p53RE-bla reporter, beta-lactamase FRET ratio, 16 h; series mostly up to 66 µM. In outline: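 Agonist activity was scored from beta-lactamase FRET fluorescence in p53RE-bla cells treated 16 h at 37 C with compounds in DMSO, substrate incubation being 2 h at room temperature.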
For orientation: qHTS replaces the single test concentration by a dilution series.
Regarding `COc1cc(C)nc(-n2nc(C)cc2OC)n1`, the Potency entry is “inactive”.
On the same count and under the same terms, for `COc1c2occc2cc2ccc(=O)oc12` the value was “inactive”; for `O=P(c1ccccc1)(c1ccccc1)c1ccccc1`, “inactive”; for `Cc1cnc(C(=O)NCCc2ccc(S(=O)(=O)NC(=O)NC3CCCCC3)cc2)cn1`, “inactive”.
`O=C(NCC(O)CO)c1c(I)c(C(=O)NCC(O)CO)c(I)c(N(CCO)C(=O)CO)c1I` (centres undefined): the Potency entry was “inactive”.
In the case of `S=P(N1CC1)(N1CC1)N1CC1`, the Potency entry is “inactive”.
Still for that read-out and setting: the entry for `COc1ccc2cc([C@H](C)C(=O)O)ccc2c1` is “inactive”; for `CN1[C@@H]2CC(OC(=O)[C@H](CO)c3ccccc3)C[C@H]1[C@@H]1O[C@@H]12` (some centres undefined) it is “inactive”; for `CCCCOC(=O)c1ccccc1C(=O)OCC(CC)CCCC` (centres undefined) it is “inactive”.
As for `CCOC(=O)CC(=O)C(=O)OCC`, the Potency result is “inactive”.
The same measure, in the same setting: for `CC(C)(C(=O)O)c1ccc(C(O)CCCN2CCC(C(O)(c3ccccc3)c3ccccc3)CC2)cc1` (centres undefined) the value was “inactive”; for `CCN(CC)CCCC(C)Nc1c2ccc(Cl)cc2nc2ccc(OC)cc12` (centres undefined), 19.9 µM (active); for `CN1CCN(CCCN2c3ccccc3Sc3ccc(S(=O)(=O)N(C)C)cc32)CC1`, “inactive”.

In another assay the target is 5-hydroxytryptamine receptor 2A (Homo sapiens) (UniProt P28223). The assay is described as follows: 5-hydroxytryptamine receptor 2A (HTR2A) small molecule antagonists, cell-based qHTS assay (AID 1963586). Further: nearly all actives have a fitted effect of over 45% in size. The following applies: HTR2A-CHO cells, DOI-induced calcium flux, fluorescence; series mostly up to 61.5 µM. In outline: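 Antagonist-mode intracellular calcium assay: DOI (4 nM) added after 5 min compound pre-incubation at room temperature to dye-loaded HTR2A-CHO cells. Fluorescence followed for 3 min, sampled every second.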
Chain of 5-hydroxytryptamine receptor 2A (Homo sapiens) (P28223 whole entry, looked up): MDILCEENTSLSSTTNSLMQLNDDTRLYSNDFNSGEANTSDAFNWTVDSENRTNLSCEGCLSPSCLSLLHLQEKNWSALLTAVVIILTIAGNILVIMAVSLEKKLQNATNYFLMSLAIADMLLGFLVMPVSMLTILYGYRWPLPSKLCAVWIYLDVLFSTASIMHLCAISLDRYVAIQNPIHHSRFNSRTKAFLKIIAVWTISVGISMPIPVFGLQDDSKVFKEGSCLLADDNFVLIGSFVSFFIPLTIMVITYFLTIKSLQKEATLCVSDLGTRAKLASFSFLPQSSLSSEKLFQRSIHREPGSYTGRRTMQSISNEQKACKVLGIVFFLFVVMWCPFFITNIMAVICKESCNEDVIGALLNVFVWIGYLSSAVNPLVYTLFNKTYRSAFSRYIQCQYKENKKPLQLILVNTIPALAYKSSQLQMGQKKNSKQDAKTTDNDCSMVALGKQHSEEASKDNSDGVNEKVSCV
For the compound `COc1cc(C)nc(-n2nc(C)cc2OC)n1`, the Potency entry is “inactive”.
On the same count and under the same terms, for `O=P(c1ccccc1)(c1ccccc1)c1ccccc1` the value was “inactive”; for `CC1(C)CCC[C@]2(C)[C@H]3CCO[C@]3(C)CC[C@@H]12`, “inactive”; for `O=C(NCC(O)CO)c1c(I)c(C(=O)NCC(O)CO)c(I)c(N(CCO)C(=O)CO)c1I` (centres undefined), “inactive”.
The same measure, in the same setting: for `CC[C@@H]([C@H](C)O)n1ncn(-c2ccc(N3CCN(c4ccc(OC[C@@H]5CO[C@@](Cn6cncn6)(c6ccc(F)cc6F)C5)cc4)CC3)cc2)c1=O` the value was “inactive”; for `S=P(N1CC1)(N1CC1)N1CC1`, “inactive”; for `O=C1Cc2ccccc2C1`, “inactive”.
Still for that read-out and setting: the figure for `Cc1c(C)n(Cc2ccccc2)c2ccc(C(=O)OCCN(C)C)cc12` is 16.3 µM (active).
In the case of `COc1cc(Cl)c(OC)cc1N`, the Potency result is “inactive”.
Take `Nc1ccc(N)c([N+](=O)[O-])c1`: the Potency result was “inactive”.
Regarding `CC1CCCC1`, the Potency entry is “inactive”.
Still for that read-out and setting: the entry for `CN1[C@@H]2CC(OC(=O)[C@H](CO)c3ccccc3)C[C@H]1[C@@H]1O[C@@H]12` (some centres undefined) is “inactive”.
On to `CS(=O)(=O)c1ccc([C@@H](CC2CCCC2)C(=O)Nc2cnccn2)cc1Cl`, for which the Potency result was “inactive”.
Same read-out and setting: for `CN1CCC(N(Cc2cccs2)c2ccccc2)CC1` the value was 0.365 µM (active); for `COc1ccc2ccccc2c1`, 33.4 µM (active).
On the same count and under the same terms, the entry for `CCOC(=O)CC(=O)C(=O)OCC` is “inactive”; for `Cc1nc(-c2ccccn2)ncc1C(=O)Nn1cc(C)c2cc(F)ccc21` it is “inactive”.
Still for that read-out and setting: the entry for `COCCOC` is “inactive”.
For `CC(C)(C)c1csc(-c2cc3cc(OCc4ccccc4CC(=O)O)ccc3o2)n1`, the Potency result is “inactive”.
Regarding `CC(=O)N(C)C`, the Potency result is “inactive”.
Same read-out and setting: the entry for `CCCCCCCC1CCC(=O)O1` (centres undefined) is “inactive”.
